Assay results as given in PubChem BioAssay (NCATS).
Results filed as inconclusive are left out. Activity calls are given as the source filed them. Calls come from the whole dose curve; as a rule, active = well fitted inhibition curve with a large enough effect; inconclusive = small, poorly fitted or top-dose-only effect; inactive = flat fitted curve, though single readings scatter.

Biological target: Calcium and integrin-binding protein 1 (Homo sapiens) (UniProt Q99828)
Test: Primary qHTS for Identification of Calcium Integrin Binding Protein 1 (CIB1) Competitor (AID 1508620);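 note: GST tagged CIB1 binding a fluorescein labelled alphaIIb integrin peptide tracer; top concentration of the series differs between compounds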
Details: CIB1-GST / FITC-alphaIIb peptide fluorescence polarization; series mostly up to 114 µM; activity change, negative = inhibition: at the top concentration
Method in brief: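 CIB1-GST (1 uM final) and compound incubated 15 min at room temperature before adding FITC-alphaIIb peptide tracer (100 nM final). Competition for binding read by fluorescence polarization (ex 480, em 540) after another 15 min at room temperature.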
% is set by controls: 0 for no effect and ±100 for the full control effect.

Sequence of Calcium and integrin-binding protein 1 (Homo sapiens) (Q99828 whole entry, looked up): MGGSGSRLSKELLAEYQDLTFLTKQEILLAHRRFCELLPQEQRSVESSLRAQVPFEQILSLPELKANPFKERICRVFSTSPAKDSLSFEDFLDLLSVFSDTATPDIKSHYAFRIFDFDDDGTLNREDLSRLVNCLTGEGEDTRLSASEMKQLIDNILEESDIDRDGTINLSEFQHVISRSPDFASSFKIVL

Row | SMILES | activity change, negative = inhibition | Potency
1 | CC(=O)c1cccc(-c2csc(N3CCC(C(N)=O)CC3)n2)c1 | -2.67% (inactive) | –
2 | Cc1cc(C)nc(NCc2ccc(O)c3ncccc23)c1 | 19.8% (inactive) | –
3 | Cc1ccc(OCCn2c(CCNC(=O)C3CCC3)nc3ccccc32)cc1 | -4.31% (inactive) | –
4 | Cc1cc2[nH]c3c(=O)n(Cc4ccccc4F)ncc3c2s1 | -0.798% (inactive) | –
5 | O=C1CCCC2=C1C(c1[nH]ncc1Cl)N=C(Nc1nc3cc(Br)ccc3o1)N2 (stereo not given) | -12.4% (inactive) | –
6 | CC(=O)N1CCc2cc(S(=O)(=O)Nc3ccc(C)c(C)c3)ccc21 | -1.8% (inactive) | –
7 | CCc1nn2c(=O)cc(N3C(C)CNCC3C)nc2s1 (stereo not given) | 0.291% (inactive) | –
8 | Cc1ccc(Cl)cc1NS(=O)(=O)c1cc2c(cc1F)NC(=O)CC2 | -1.29% (inactive) | –
9 | COc1ccc(C2=Nn3c(nnc3-c3ccccc3F)SC2)cc1OCC1CC1 | 4.62% (inactive) | –
10 | O=C(Cn1cc(CN(Cc2ccccc2)Cc2ccccc2)nn1)Nc1cc(C(F)(F)F)ccc1Cl | 0.524% (inactive) | –
11 | COc1cc(O)c(C(CC(=O)N2CCC(C)CC2)c2ccc(OC)c(OC)c2)c(OC)c1 (stereo not given) | -2.24% [at 228 µM] (inactive) | –
12 | Cc1nc(-c2ccccc2)oc1-c1ccc2ncnc(NCCc3cnc[nH]3)c2c1 | -1.36% (inactive) | –
13 | Cc1ccc2nc3sc(C(=O)Nc4ccncc4)cc3cc2c1 | -1.51% (inactive) | –
14 | S=C(Nc1cc(Cl)ccn1)N1CCN(c2ccc(Cl)c(Cl)c2)CC1 | -4.14% (inactive) | –
15 | Cc1ccnc(NC(=S)N2CCN(c3ccc(N)cc3)CC2)c1 | -9.23% (inactive) | –
16 | COc1ccc(C2Nc3ccccc3C(=O)N2Cc2ccccc2)cc1COc1ccc(C)cc1 (stereo not given) | 1.29% (inactive) | –
17 | Cc1cc2c(s1)c1cnn(Cc3c(F)cccc3C(F)(F)F)c(=O)c1n2C | 2.92% (inactive) | –
18 | CCCCc1ccc(-c2ccc(=O)n(CC(=O)NCCc3ccccc3)n2)cc1 | 4.3% (inactive) | –
19 | Cc1cc(C)nc(NC(=S)N2CCN(c3ccc4ncccc4c3[N+](=O)[O-])CC2)c1 | -13.2% (inactive) | –
20 | O=C1CCCC2=C1C(c1[nH]ncc1Cl)N=C(Nc1ccccn1)N2 (stereo not given) | -6.41% (inactive) | –

Row | SMILES | activity change, negative = inhibition | Potency
21 | COc1cccc(C2c3c(ncn(-c4cccc(C)c4)c3=N)Oc3ccc4ccccc4c32)c1 (stereo not given) | 8.38% (inactive) | –
22 | COc1cccc(C2c3c(ncn(-c4ccccc4C)c3=N)Oc3ccc4ccccc4c32)c1 (stereo not given) | 5.84% (inactive) | –
23 | Cc1ccc(NS(=O)(=O)c2cc3c(cc2-c2ccsc2)NC(=O)CO3)cc1C | 0.612% (inactive) | –
24 | Cc1cnc(-c2ccccc2C(C)C)nc1NCc1ccc(C#N)cc1 | -3.47% (inactive) | –
25 | CCOC(=O)C1CCN(C(=O)CNC(=O)Nc2ccccc2Cl)CC1 | 3.94% (inactive) | –
26 | CSc1cnc(-c2ccccc2C(C)C)nc1NCc1ccc(-c2cccnc2)cc1 | 2.63% (inactive) | –
27 | O=C(Nc1ccc(-c2nc3ccccc3[nH]2)cc1)Nc1ccc2c(c1)CCCO2 | 4.57% (inactive) | –
28 | COc1ccc(NC(=O)c2[nH]c(C)c(C(C)=O)c2C)cc1S(=O)(=O)Nc1ccc(C#N)cc1 | 1.89% (inactive) | –
29 | O=C(O)c1ccc2c(c1)C(=O)N([C@]1(C(=O)O)C[C@H]1c1ccccc1)C2=O | -2.57% (inactive) | –
30 | CC(=O)Nc1sc2c(c1-c1ccc(N3CCN(C(C)=O)CC3)nc1)CCNC2 | -0.727% (inactive) | –
31 | O=C1Cc2cc(S(=O)(=O)N3CCN(c4ccc([N+](=O)[O-])cc4)CC3)ccc2N1 | -2.78% (inactive) | –
32 | FC(F)(F)c1ccccc1-c1nc(NCc2ccccc2)c2ccccc2n1 | 1.56% (inactive) | –
33 | c1csc(CNc2ccc(N3CCOCC3)cc2)c1 | -5.12% (inactive) | –
34 | CCOC(=O)c1nc(NCc2ccccc2)sc1C | -2.45% (inactive) | –
35 | COc1cccc(N2C(=O)c3ccccc3C2=O)c1 | 3.32% (inactive) | –
36 | Cc1cc(NC(=O)Nc2cccc(-c3ccncc3)n2)ccc1Cl | – | inactive
37 | O=C1CCCC2=C1C(c1[nH]ncc1Cl)N=C(Nc1nc3cccc(Cl)c3o1)N2 (stereo not given) | -6.4% (inactive) | –
38 | Cc1csc(CNc2ncnc3ccc(-c4ccc5c(c4)OCCO5)cc23)c1 | 0.566% (inactive) | –
39 | CCOC(=O)/C=C/c1cc(F)c(S(=O)(=O)N2CCN(S(=O)(=O)c3ccc4c(c3)OCCO4)CC2)cc1F | 4.97% (inactive) | –
40 | COC(=O)c1ccccc1NC(=O)c1ccc(C#N)cc1 | -2.51% (inactive) | –
